Laboratory results from PubChem BioAssay (EPA / NIEHS).
Several values for one entry are separate records, joined by “and”; a condition that tells them apart may be missing. Equal entries are not always repeated. Activity calls are given as the source filed them. How the source made its calls: active means hit-call score of the fitted dose curve at least 0.9, where 1 is the maximum; inactive means score below 0.9.

Assay: BSK_SAg_SRB: Viability Assessment in the BioMAP Diversity Plus: SAg Assay (AID 2283096);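 further: hits may be either gain or loss of signal compared with DMSO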
Settings: primary human HUVEC with PBMC
Description: BSK_SAg is a cell-based, multiplexed-readout assay that uses umbilical vein endothelium and peripheral blood mononuclear cells, a human vascular primary cell co-culture, with measurements taken at 24 hours after chemical dosing in a 96-well plate.BSK_SAg_SRB is an assay component measured in the BSK_SAg assay. It measures protein content, a form of viability reporter, as detected with absorbance signals by Sulforhodamine staining technology.Data from the assay component BSK_SAg_SRB was analyzed into 1 assay endpoint. This assay endpoint, BSK_SAg_SRB, was analyzed with bidirectional fitting relative to DMSO as the negative control and baseline of activity. Using a type of viability reporter, gain or loss-of-signal activity can be used to understand changes in the signaling. Furthermore, this assay endpoint can be referred to as a primary readout, because this assay has produced multiple assay endpoints where this one serves a signaling function. To generalize the intended target to other relatable targets, this assay endpoint is annotated to the cell morphology intended target family, where the subfamily is cell conformation.
The levels of cell surface (or secreted, indicated by the prefix "s") biomarker endpoints were measured by ELISA. Overt cytotoxicity to cells in confluent adherent cultures (all systems other than the BT system) was assessed by measuring total protein levels using sulforhodamine B (SRB) staining in parallel cultures at the time of biomarker measurements, indicated as SRB endpoints. For proliferation assays for adherent cell types, individual cell types are cultured at sub-confluence and relative cell numbers quantified by SRB staining at time points optimized for each system (48 h: 3C and CASM3C systems; 72 h: BT and HDF3CGF systems; 96 h: SAg system). SRB was performed by staining cells with 0.1% SRB after fixation with 10% TCA and reading wells at 560 nm.Viability and proliferation of PBMC (T cells) was quantified by Alamar Blue reduction for the SAg and BT systems. For PBMC viability (referred to as PBMC Cytotoxicity within the assay endpoint names), cells were plated (75,000/well in a 96-well plate) and then chemical samples added for 1 h before addition of activators, SEB and TSST-1 (20 ng/mL final concentration each). Cells were incubated for 90 h. Then, Alamar Blue (20 uL/well) (Invitrogen, Cat DAL1100) was added for 6 h, and the plates were read with a fluorescence microplate reader at 546/580 nm (excitation/emission). For PBMC proliferation, cells were plated and activated as above but incubated for only 16 h prior to addition of Alamar Blue. Plates were read after 6 h.
With `O=C(C(=O)c1ccccc1)c1ccccc1` the outcome was “inactive”. For `Cc1c(C(N)=O)cc([N+](=O)[O-])cc1[N+](=O)[O-]`, the outcome was “inactive”. For `CCC[Si](OC(C)=O)(OC(C)=O)OC(C)=O`, the outcome was “inactive”. In the case of `CN(C)CCC(c1ccc(Cl)cc1)c1ccccn1` (configuration not stated), the outcome is reported as “inactive”. In the case of `Oc1cccc2ccccc12`, the outcome is reported as “inactive”. In the case of `COc1cc(CNC(=O)CCCC/C=C/C(C)C)ccc1O`, the outcome is reported as “inactive”. For `OC(C(F)(F)F)(C(F)(F)F)C(O)(C(F)(F)F)C(F)(F)F`, the AC50 was 26.9 µM (active) and 26.8 µM (active). With `CCCCC(CC)COC(=O)C=Cc1ccc(OC)cc1` (configuration not stated) the AC50 was 31 µM (active) and 35.2 µM (active). For `CCCCCCCCCCC1CO1` (configuration not stated), the outcome was “inactive”. In the case of `COc1ccc(C(=O)c2ccccc2O)c(O)c1`, the outcome is reported as “inactive”. In the case of `Cc1cc(-n2nc3ccc(Cl)cc3n2)c(O)c(C(C)(C)C)c1`, the outcome is reported as “inactive”. For `COC(=O)/C=C\C(=O)OC`, the outcome was “inactive”. In the case of `Sc1nc2ccccc2s1`, the outcome is reported as “inactive”. In the case of `CCCCCCCCCC/C=C/C1CC(=O)OC1=O` (configuration not stated), the outcome is reported as “inactive”. In the case of `CC(C)CC(=O)CC(C)CC(C)C` (configuration not stated), the outcome is reported as “inactive”. With `CN(C)Cc1cc(C(C)(C)C)c(O)c(C(C)(C)C)c1` the outcome was “inactive”. In the case of `CCCCCCC(O)CCCCCCCCCCC(=O)OC` (configuration not stated), the outcome is reported as “inactive”. In the case of `CCCCCCCCCCCCCCCCCC[N+](C)(C)C`, the AC50 is reported as 3.82 µM (active). With `O=[N+]([O-])c1cc(S(=O)(=O)Nc2ccccc2)ccc1Nc1ccccc1` the AC50 was 29.3 µM (active) and 31.8 µM (active). For `Cc1cccnc1`, the outcome was “inactive”. In the case of `CCC(C)=NO`, the outcome is reported as “inactive”. With `CC[N+](CC)(CC(=O)Nc1c(C)cccc1C)Cc1ccccc1` (tested in a mixture with another compound) the outcome was “inactive”. With `COc1ccccc1Oc1c(NS(=O)(=O)c2ccc(C(C)(C)C)cc2)nc(-c2ncccn2)nc1OCCO` the outcome was “inactive”. In the case of `CC[N+](CC)(CC(=O)Nc1c(C)cccc1C)Cc1ccccc1`, the outcome is reported as “inactive”. In the case of `C1CN(CCOCCN2CCOCC2)CCO1`, the outcome is reported as “inactive”. In the case of `CC(C)C1OCCN1CCOC(=O)NCCCCCCNC(=O)OCCN1CCOC1C(C)C` (configuration not stated), the outcome is reported as “inactive”. In the case of `CN(C)c1ccc(C(c2ccccc2)c2ccc(N(C)C)cc2)cc1`, the AC50 is reported as 12.6 µM (active).
